Shown is part of a subset that was picked to be rich in hits.
Pf Dd2 growth = blocks in vitro growth of P. falciparum Dd2 | P. falciparum Dd2 growth, SYBR Green, 72 h | Potency, µM (doses to about 28.9 µM), usual class: inhibitors | 120,000 compounds, 4.3% hits; active = well fitted inhibition curve with a large enough effect; also: nearly all actives have a fitted effect of over 65% in size
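Infected erythrocytes (Dd2, 0.3% parasitemia, 2.5% hematocrit final) are added to compound in RPMI-1640/Albumax II medium, grown 72 h at 37C in low oxygen, then lysed with saponin/Triton-X containing SYBR Green and read by fluorescence.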
Hits are given with their value; i = inactive.

SMILES | Pf Dd2 growth
CCc1nnc([C@@H]2CC(F)(F)CN2C(=O)CCn2nc(C)cc2C)o1 | i
CCN(CC)CCNC(=O)c1ccc(-n2c(-c3ccccc3)cc3c2CCCC3)cc1 | 7.94µM
O=C(NCc1nnc2ccc(-c3ccccc3)nn12)c1cccc(Br)c1 | i
CC1CCN(c2nc3c(S(=O)(=O)c4cccc(Cl)c4)nnn3c3ccsc23)CC1 | 13µM
CCn1ncc(C(=O)N2C[C@@H](CO)[C@H](c3ccccn3)C2)c1C | i
COC(=O)[C@@H]1C[C@@H](N(C)C)CN1C(=O)c1ccccc1-c1ncc[nH]1 | i
O=C(c1cc(Br)cn2ccnc12)N1CCOCC1 | i
CC[C@@H]1[C@@H](NC(=O)Cc2csc(C(C)=O)c2)[C@@H]2CCO[C@H]12 | i
O=C(O)C1CN(Cc2ncc[nH]2)CCN(C(=O)Cc2cccs2)C1 (stereo not drawn) | i
O=C(Cc1ccccc1F)N1CCC(c2nc3c(nnn3Cc3ccc(F)cc3)c(=O)[nH]2)CC1 | i
O=C1c2[nH]nc(-c3ccc(F)cc3)c2C(c2ccccc2F)N1c1ccccc1 (stereo not drawn) | i
Oc1cccc(CN2CCCC23CCN(c2ccc(C(F)(F)F)cn2)CC3)c1 | 4.47µM
Cc1nnc(N2CCC(C(=O)NCCc3ccccc3Cl)CC2)c2nn(-c3ccccc3)c(C)c12 | 11µM
COc1ccc(CNC(=O)N[C@H](Cc2ccccc2)C(=O)N2CCOCCNC(=O)CC2)cc1 | i
c1cc(OC2CCCCC2)ncc1-c1noc([C@@H]2CCCN2C2CCOCC2)n1 | 11µM
O=C(Nc1ccc2c(N3CCCCC3)ncnc2c1)c1ccccc1C(F)(F)F | 11µM
Cc1ccc(-c2cc(N3CCCN(C(=O)c4ccsc4)CC3)n[nH]2)cc1C | i
COCc1cc(C[C@@H]2CC[C@H](O)[C@@H](CNC(=O)COc3ccccc3)O2)no1 | i
N#Cc1cccc(NC(=O)c2ccc3c(c2)N(Cc2cccc(Cl)c2)C(=O)c2ccccc2S3(=O)=O)c1 | 2.2µM
O=C(O)COc1ccc(-c2nccc3c2C(=O)N(Cc2cccc(C(F)(F)F)c2)CC(CNC(=O)c2cccc(Cl)c2)O3)cc1 (stereo not drawn) | 10µM
CC(C)c1ccc(-c2nc(C3CC(=O)N(c4ccc(Cl)cc4)C3)no2)cc1 (stereo not drawn) | i
COCCC1(C(=O)O)CCCN(Cc2cn[nH]c2C2CCCCC2)C1 (stereo not drawn) | i
Cc1nc2ccccc2n1CCC(=O)N1C[C@@H](C)[C@](O)(C(C)C)C1 | i
COCCOc1cc(C)c2c(c1C)C[C@H](C(C)C(=O)NC(C)(C)C)CC2 (stereo partly drawn) | i
COc1ccc(C(=O)N[C@@H]2CCC[C@@H]2C(=O)N2CCOCC2)cc1 | i
SMILES | Pf Dd2 growth
O=C(NCc1ccco1)[C@H]1CN2CC[C@H]1C[C@@H]2Cn1cc(CCO)nn1 | i
Cc1ccccc1CN1Cc2nc(-c3ccccc3)ccc2OCC1=O | i
Cc1cccc(C(=O)N2CCC(C(=O)N3CCCCCCNC(=O)CC3)CC2)c1 | i
O[C@H]1CC[C@@H](Cc2cc(-c3ccc(F)cc3)on2)O[C@@H]1CNCc1ccncc1 | 10µM
COc1ccc(CNC(=O)CCc2nc3cccnc3n2Cc2ccc(OC)cc2)cc1 | i
Cn1nccc1CN1CC(Oc2ccc3c(c2)OCO3)C1 | i
Clc1cc(NCC2CCCCC2)n2nccc2n1 | i
O=C(NCCN1CCCCC1)c1cc2cn(C3CCCC3)cc2s1 | i
O=C(Cc1cccc(F)c1)Nc1ccc(-c2nnc3n2CCCC3)cc1 | i
Cc1cnc(C2CC2)n1C1CCCNC1 (stereo not drawn) | i
CN1CCCCC12Cc1ccccc1CN(C(=O)CCCC(=O)O)C2 (stereo not drawn) | i
CN1CC(=O)N2CCN(Cc3csc(-c4ccccc4)n3)CC2C1=O (stereo not drawn) | i
COCCOC1CN(C2CCN(S(=O)(=O)c3ccccc3)CC2)C12CCCCC2 (stereo not drawn) | i
Cn1cc(CNC(=O)C[C@@H]2C[C@H]3O[C@H](CN)[C@@H](O)[C@H]3O2)cn1 | i
CCCOc1cc(C)c2c(c1C)C[C@H](C(C)C(=O)NCc1ccc(OC)cc1)CC2 (stereo partly drawn) | 10µM
COc1ccc(C(=O)N2CCC(C3CCN(S(C)(=O)=O)CC3)C2)c(C)c1 (stereo not drawn) | i
Cc1nc(C)c(C(=O)NCC2Cn3cccc3C(=O)N2CC(C)C)s1 (stereo not drawn) | i
O=C(Nc1ccc(F)cc1F)N1CCC2(CC1)SCC(=O)N2c1ccc(F)cc1 | i
Cc1nccn1CCC1CCN(C(=O)C2CC(=O)N(C3CC3)C2)CC1 (stereo not drawn) | i
CCS(=O)(=O)N1C[C@@H](Oc2cccnc2)C[C@H]1C(=O)N1CCOCC1 | i
Cc1cc(CNC(=O)c2cc(-c3ccnn3C)cc3c2OCCN3C)no1 | i
O=C(CC(c1ccccc1)c1ccccc1Cl)N(Cc1cccnc1)C1CC1 (stereo not drawn) | 12.6µM
CCc1cccc(-n2c(=O)c3cccnc3n2CC(=O)NCc2ccccc2)c1 | 1µM
COC1CCC12CCNCC2 (stereo not drawn) | i
C=CCc1ccccc1OCCN(C)Cc1ncnn1CC | i
SMILES | Pf Dd2 growth
COc1ccc(-c2nc(C3CC3)nc3c2CN(C(=O)c2ccccc2F)CC3)cc1 | i
CC(C)C(=O)N1CC[C@@H]2COCCN(Cc3cccnc3)[C@@H]2C1 | i
COc1ccc(Cn2c(CCC(=O)Nc3ccc(C)cc3)nc3cccnc32)cc1 | 10µM
Cc1nc(C)c(C(=O)N2CCC(c3nnc(Cn4ccnc4)n3C)CC2)o1 | i
CC1=C[C@@H](CN(C)CCc2ccccn2)[C@H](C(C)C)C[C@H]1Cc1nnc(-c2ccncc2)o1 | 3.5µM
CCOc1ccc(CNC(=O)C2(c3ccc(NC(C)=O)cc3)CCCCC2)cc1 | i
Cc1nn(-c2ccccc2[N+](=O)[O-])c(C)c1[C@@H]1C=C[C@@H](NS(=O)(=O)c2ccccc2)C1 | i
CC(C)(C)c1cc(CNC(=O)CC2C(=O)NCCN2CC2CCCCC2)[nH]n1 (stereo not drawn) | i
COCCn1c(=O)[nH]c2cc(C(=O)NCc3ccccc3Cl)ccc2c1=O | i
Cc1ccc(CNC(=O)c2ccc3c(c2)c(C)c(C)n3Cc2ccccc2)o1 | i
CC(C)=CCn1c(-c2cc(C)oc2C)cn2cc(C(=O)N(C)CC(C)C)nc2c1=O | 11µM
O=C(NC1CCN(Cc2ccccc2)CC1)C1CCc2ncc(-c3ccsc3)n2C1 (stereo not drawn) | 8.9µM
Cc1ccc(Cn2c(=O)n(CC3CCC(C(=O)N4CCOCC4)CC3)c(=O)c3sccc32)cc1 (stereo not drawn) | i
COCCN1C(=O)c2ccccc2C(C(=O)Nc2cc(OC)ccc2OC)C12CCCC2 (stereo not drawn) | i
COc1ccc(-c2cc(C(F)(F)F)nc(SCC(=O)N3CCCCC3C)n2)cc1OC (stereo not drawn) | i
Cc1sc2cc(C(=O)O)[nH]c2c1CN1CCCCC1 | i
Cc1ccc(NC(=O)Cn2c(=O)c(-c3noc(C)n3)c3n(c2=O)CCCCC3)cc1 | i
O=[S+]([O-])(c1cccs1)N1CCc2nc(-c3ccc(Cl)cc3)nc(-c3ccccc3)c2C1 | i
O=C(NC1CCCc2c1[nH]c1ccccc21)c1ccccn1 (stereo not drawn) | i
Cc1ccccc1-c1nccc2c(=O)cc(-c3ccncc3)oc12 | i
CN(C)C[C@H]1O[C@H](Cc2cc(CN3CCOCC3)on2)CC[C@@H]1O | i
C1CNCC(c2nc(C3CCOCC3)no2)C1 (stereo not drawn) | i
